The values that follow come from ChEMBL document CHEMBL1157539, “Thousands of chemical starting points for antimalarial lead identification” (Nature, 2010).

Format in all cases: functional
The subject of assay [1] is Plasmodium falciparum. The assay can be described thus: GSK_TCMDC: Inhibition of Plasmodium falciparum 3D7 in whole red blood cells, using parasite LDH activity as an index of growth. Test compounds present at 2uM.
In assay [2] the test system is Plasmodium falciparum. The assay can be described thus: GSK_TCMDC: Inhibition of Plasmodium falciparum Dd2 in whole red blood cells, using parasite LDH activity as an index of growth. Test compounds present at 2uM.
For assay [3], the system named is HepG2. Briefly: GSK_TCMDC: Percent inhibition of human HepG2 cell line. Test compounds present at 10uM.

Each structure is given as a SMILES string.

In general, Inhibition refers to the drop in the measured response relative to a control, in per cent. Read a high Inhibition as a strong effect.

On to `CCn1c(-c2nonc2N)nc2cnc(Oc3cccc(NC(=O)c4ccc(OCCN5CCCCC5)cc4)c3)cc21`, for which the Inhibition is on record as 98% in assay [1], 7% in assay [2] and 16% in assay [3].

Regarding `COc1ccc(CNCc2cccc(-c3ccc(-c4nc5cc(C(F)(F)F)ccc5[nH]4)cc3)c2)cc1.O=C(O)C(F)(F)F`, the Inhibition in assay [1] came to 100%; in assay [2] it was 95%; in assay [3] it was 23%.

As for `CCOc1ccc(N(CC)S(=O)(=O)c2cc(Br)cc3c2N(C(=O)C2CC2)CC3)cc1`, the Inhibition is reported as 99% in assay [1], 97% in assay [2] and 0% in assay [3].

In the case of `COc1cc2[nH]c(-c3ccc(O)cc3)c(C)c(=O)c2c(OC)c1OC`, the Inhibition in assay [1] is 100%; in assay [2], 94%; in assay [3], 1%.

Take `CCCC(C)Nc1nc(C)cc(N[C@@H](Cc2ccccc2)C(=O)NCCc2ccccc2)n1.O=C(O)C(F)(F)F` (some centres undefined): the values for the Inhibition in assay [1], in assay [2] and in assay [3] were 97%, 68% and 11%, respectively.

`CCN1CCC(N(Cc2ccc(-c3ccc(C(F)(F)F)cc3)cc2)C(=O)Cn2c(SCc3ccc(F)cc3)nc(=O)c3c2CCC3)CC1.O=C(O)C(O)C(O)C(=O)O`: the Inhibition was determined as 90% in assay [1], 96% in assay [2] and 46% in assay [3].

On to `COc1ccc2nccc([C@@H](O)CN3CCC(NCc4nc5c(cc4F)SCC(=O)N5)C(F)C3)c2c1.Cl` (some centres undefined), for which the Inhibition came to 95% in assay [1], 49% in assay [2] and 9% in assay [3].

Turning to `Cc1cc(=NN=Cc2ccccn2)c2cc(F)ccc2[nH]1`, the Inhibition in assay [1] is listed as 100%; in assay [2] it was 96%; in assay [3], 9%.

For the compound `CC[C@H](C)[C@H](NC(=O)[C@H](CC1CCCCC1)[C@H](CC)N(O)C=O)C(=O)Nc1ccccn1`, the Inhibition was found to be 96% in assay [1], 95% in assay [2] and 14% in assay [3].

For `CC(CN(C)C)C(=O)Nc1ccc(-c2ccc(-c3nc4cc(C(F)(F)F)ccc4[nH]3)cc2)cc1` (centres undefined), the Inhibition in assay [1] is 100%; in assay [2] it was 93%; in assay [3], 14%.

`O=C1Nc2cccc3c2C1(CCCCN1CCC(c2c[nH]c4cc(C(F)(F)F)ccc24)CC1)CCC3` (centres undefined): the Inhibition in assay [1] came out at 99%; in assay [2], 79%; in assay [3], 99%.

Take `CC1(CCN2CCC(c3c[nH]c4cnccc34)CC2)CCCc2c(Br)cccc2C1=O.Cl` (centres undefined): the Inhibition amounted to 100% in assay [1], 66% in assay [2] and 14% in assay [3].

Take `CCOC(=O)c1cnc2cc(N3CCCC3)c(Cl)cc2c1OCC`: the Inhibition in assay [1] turned out to be 97%; in assay [2], 97%; in assay [3], 0%.

In the case of `CCOc1ccccc1NC(=O)C(Sc1nc(C)cc(C)c1C#N)c1ccccc1` (centres undefined), the Inhibition in assay [1] stood at 99%; in assay [2] it was 98%; in assay [3] it was 0%.

In the case of `CC[C@H](C)CNC(=O)c1cncc(-c2ccc(CNCCCc3ccccc3)cc2)c1.O=C(O)C(F)(F)F`, the Inhibition in assay [1] is on record as 100%; in assay [2] it was 99%; in assay [3] it was 19%.

As to `O=C(Nc1ccc(Oc2cccnc2)cc1)C1CCN(Cc2cc(Cl)ccc2O)CC1`, the Inhibition in assay [1] turned out to be 83%; in assay [2] it was 1%; in assay [3], 37%.

Consider `CN(C(=O)C1(c2ccc(Cl)cc2)CC1)C1CCN(CCCCCNC(=O)/C=C/c2ccc(Cl)c(Cl)c2)CC1`, for which the Inhibition in assay [1] came to 88%; in assay [2] it was 0%; in assay [3], 91%.

As for `Br.Cc1ccc(OCCCCON2C(=N)N=C(N)NC2(C)C)cc1C`, the Inhibition was 94% in assay [1], 97% in assay [2] and 61% in assay [3].

On to `COc1cc(Cc2cnc(N)nc2N)ccc1OCc1ccc(NC(C)=O)cc1`, for which the values for the Inhibition in assay [1], in assay [2] and in assay [3] were 98%, 0% and 9%, respectively.

On to `COCCNCc1nc(-c2ccc3c(Nc4ccc(F)c(O)c4)ccnc3c2)cs1`, for which the results for the Inhibition in assay [1], in assay [2] and in assay [3] were 100%, 99% and 0%, respectively.

Regarding `COc1ccc(CNc2nc(NCc3ccc(C(F)(F)F)cc3)c3cc(OC)c(OC)cc3n2)cc1OC`, the results for the Inhibition in assay [1], in assay [2] and in assay [3] were 100%, 100% and 80%, respectively.

Regarding `N#Cc1cccc(-c2cnc(N)c(-c3nc4cc(S(N)(=O)=O)ccc4[nH]3)c2)c1`, the Inhibition in assay [1] amounted to 100%; in assay [2] it was 99%; in assay [3], 16%.

`O=C(Nc1cccc(-c2ccc(CN3CCC(O)CC3)cc2)c1)c1ccc(Cl)cc1.O=C(O)C(F)(F)F`: the values for the Inhibition in assay [1], in assay [2] and in assay [3] were 95%, 8% and 46%, respectively.

In the case of `O=C(CCCCCNC(=O)c1ccc(O)c(-c2ccc(Cl)c(Cl)c2)c1)NC1CCCCCC1`, the Inhibition in assay [1] was found to be 92%; in assay [2], 3%; in assay [3] it was 0%.

`COc1ccc(CN(C)CCCSc2ccc(NC(=O)c3cccc4c(=O)cc(-c5ccccc5)[nH]c34)cc2)cc1OC`: the Inhibition in assay [1] stood at 93%; in assay [2] it was 94%; in assay [3] it was 15%.

Consider `Brc1cccc(Nc2nccc(Nc3ccc(Oc4ccccc4)cc3)n2)c1.Cl`, for which the Inhibition in assay [1] came to 89%; in assay [2], 5%; in assay [3], 0%.

As to `COc1ccc(Cl)cc1NC(=O)CN(C)C(=O)c1cnn(-c2ccccc2)n1`, the Inhibition in assay [1] is reported as 100%; in assay [2], 99%; in assay [3] it was 0%.

For `O=[N+]([O-])c1ccc2c(c1)c1ccccc1n2Cc1ccccc1O`, the figures for the Inhibition in assay [1], in assay [2] and in assay [3] were 93%, 84% and 0%, respectively.
